Test results as given in PubChem BioAssay AID1461 (National Center for Advancing Translational Sciences (NCATS), 2008).
Hit rate of the full screen: of about 220,000 compounds, about 2,300 (1%) were called active. Not shown: some 6% with an inconclusive outcome. Calls follow the shape of the dose curve; as a rule, active = well fitted inhibition curve with a large enough effect; inconclusive = small, poorly fitted or top-dose-only effect, or effect the other way; inactive = no such curve, though single readings can be large or run the other way. Many of the other results were omitted from the sample, so actives are more common in it than they were.

target: Neuropeptide S receptor (Homo sapiens) (UniProt Q6W5P4); assay: qHTS Assay for Antagonists of the Neuropeptide S Receptor: cAMP Signal Transduction; details: CHO-NPSR cells, cAMP TR-FRET, antagonist mode; series mostly up to 38.3 µM; also: nearly all actives have a fitted effect of over 50% in size
% is scaled to controls: 0 for no effect and ±100 for the full control effect; potency is read from the fitted curve at half-maximal effect.

Sequence of Neuropeptide S receptor (Homo sapiens) (Q6W5P4 whole entry, looked up): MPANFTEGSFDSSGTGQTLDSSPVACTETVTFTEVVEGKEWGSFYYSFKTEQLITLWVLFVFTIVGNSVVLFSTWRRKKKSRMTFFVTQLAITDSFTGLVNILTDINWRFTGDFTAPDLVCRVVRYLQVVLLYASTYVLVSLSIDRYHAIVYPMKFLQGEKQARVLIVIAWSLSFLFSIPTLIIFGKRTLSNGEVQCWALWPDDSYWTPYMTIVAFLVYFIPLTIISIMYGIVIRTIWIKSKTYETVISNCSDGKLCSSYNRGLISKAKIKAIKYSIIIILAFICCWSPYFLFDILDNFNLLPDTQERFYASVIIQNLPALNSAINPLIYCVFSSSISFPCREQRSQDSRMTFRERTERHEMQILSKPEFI

Potency, inactive:
Cc1ccc(C(O)P(=O)(OC(C)C)c2ccc(N(C)C)cc2)cc1 (stereo not given)
C=CCn1c(N)c(C(=O)OCC(C)C)c2nc3ccccc3nc21
O=C(Nc1ccc(Cl)cc1)/C(=C1\CCCN1)[N+](=O)[O-]
CCOC(=O)c1ccc(NC(=O)c2nc[nH]c2C(=O)N[C@@H](CCCCNC(=O)OC(C)(C)C)C(=O)OC(C)(C)C)cc1
CCC(=O)c1ccc(OCC(=O)Nc2ccc3nc(C)sc3c2)cc1
CC1=NNC(=O)C1CCC(=O)N/N=C(\C)c1ccc(Cl)cc1 (stereo not given)
Cc1ccccc1CSc1nnc(CCCCCNC(=O)OC(C)(C)C)o1
O=C(CSc1nc2ccccc2s1)Nc1ccc(C(=O)O)cc1
Cc1cccc2cc(CN(Cc3nnnn3Cc3ccccc3)C3CCCC3)c(=O)[nH]c12
Cc1nn(-c2ccccn2)c2c1C(c1ccncc1)C1=C(CC(C)(C)CC1=O)N2 (stereo not given)
CCC(=O)NC(=S)Nc1ccc(NC(=O)c2ccco2)c(Cl)c1
Cc1noc(C)c1S(=O)(=O)Nc1cc(C(F)(F)F)ccc1N1CCOCC1
Cc1nc(=O)c(-c2ccccc2)c(C)n1-c1ccc(Br)cc1
O=C(CNCc1cccs1)Nc1cc(S(=O)(=O)N2CCCC2)ccc1Cl
COc1ccc(NC(=O)CCN2C(=O)/C(=C/c3ccc4c(c3)OCO4)SC2=S)cc1
O=C(Cn1cnc2ccccc2c1=O)Nc1cccc(S(=O)(=O)N2CCCCC2)c1
COc1ccc(S(=O)(=O)Nc2ccc(O)c(Sc3nc4ccccc4s3)c2)cc1
Cc1ccccc1NC(=O)c1ccccc1
Cc1cc(C)c2[nH]c(=O)c(C(c3nnnn3Cc3ccc4c(c3)OCO4)N3CCCC3)cc2c1 (stereo not given)
O=c1c2cc(-c3ccccc3)sc2nc2n1N=C(c1cccs1)CS2
CCN(CC)CCC(c1cc(OC)c(OC)c(OC)c1)c1c(OC)cc(OC)c2c(-c3ccccc3)cc(=O)oc12 (stereo not given)
CCCN(CCC)S(=O)(=O)c1ccc(C(=O)N2CC3CCC(CC3)C2)cc1
CCC1=NN2C(=N)/C(=C/c3cc(C)n(-c4ccccc4)c3C)C(=O)N=C2S1
CCOc1ccc(-c2n[nH]c(C)c2-c2ccccn2)c(O)c1
O=C(Nc1cccnc1Oc1ncnc2cc(Cl)ccc12)c1ccc(F)cc1
COc1cc2nc(Cl)nc(NCCO)c2cc1OC
COc1ccc(NC(=O)C2=NNC(=O)CC2)cc1S(=O)(=O)N1CCCCC1
O=C(O)CC12CC3CC(C1)CC(n1ncc(NCc4ccc(F)cc4)c(Cl)c1=O)(C3)C2
C/C(Cc1ccccc1)=N\NC(=O)CNC(=O)c1ccc2c(c1)OCCO2
CC1(C)CCCC2=C1CC1C(=O)N(c3ccccc3)C(=O)C1C2 (stereo not given)
O=C(Nc1ccc(S(=O)(=O)Nc2nccs2)cc1)c1cccc(S(=O)(=O)N2CCOCC2)c1

Potency, active:
Cc1cccc(-[n+]2c(-c3cccc(Br)c3)[nH]c3nc4ccccc4nc32)c1 10 µM
CCOC(=O)c1c(C)[nH]c(=S)c(C#N)c1-c1ccccc1 7.94 µM
Cc1ccccc1OCC(=O)Nc1ccc(N2CCN(C(=O)C(C)C)CC2)c(Cl)c1 12.6 µM
CCCc1ccc(OCc2ccc(C(=O)N/N=C/c3cccc([N+](=O)[O-])c3)o2)c(OC)c1 10 µM
CCOC(=O)CC1C(=O)NCCN1c1nc2c(C)cccn2c(=O)c1/C=C1\SC(=S)N(C(C)CC)C1=O (stereo not given) 12.6 µM
Cc1cc(C)c2c3c(sc2n1)C(c1ccccc1)C(C#N)=C(N)O3 (stereo not given) 10 µM

Activity change, negative = inhibition, inactive:
O=S(=O)(NCc1ccco1)c1cnc(Cl)c(Cl)c1 25.6% [at 7.67 µM]
C/C(=N\OCC(=O)O)c1ccc(Cl)cc1 9.86% [at 7.67 µM]
CN1CCN(c2ccc(NC(=O)COc3ccc(Cl)cc3Cl)cc2)CC1 3.6% [at 7.67 µM]
